What all share (type): functional
Assay [1] has as its target Solute carrier family 2, facilitated glucose transporter member 1 (Homo sapiens) (UniProt P11166). The assay is described as follows: ST_JUDE_LEISH: Cytotoxicity at 2uM final concentration against transgenic Leishmania Mexicana promastigotes LmGLUT1 that are glucose transport deficient and complemented with the human glucose transporter GLUT1. Activity is measured by DNA content using SYBR green in vitro.

The target of assay [2] is Hexose transporter 1 (Plasmodium falciparum) (UniProt O97467). The assay is described as follows: ST_JUDE_LEISH: Cytotoxicity at 2uM final concentration against transgenic Leishmania Mexicana promastigotes LmPfHT that are glucose transport deficient and complemented with the Plasmodium falciparum hexose transporter. Activity is measured by DNA content using SYBR green in vitro.

The target in assay [3] is Glucose transporter (Leishmania mexicana) (UniProt O61059). Put plainly: ST_JUDE_LEISH: Cytotoxicity at 2uM final concentration against transgenic Leishmania Mexicana promastigotes LmGT2 that are glucose transport deficient and complemented with the L. Mexicana glucose transporter 2. Activity is measured by DNA content using SYBR green in vitro.

Solute carrier family 2, facilitated glucose transporter member 1 (Homo sapiens), sequence (P11166 whole entry): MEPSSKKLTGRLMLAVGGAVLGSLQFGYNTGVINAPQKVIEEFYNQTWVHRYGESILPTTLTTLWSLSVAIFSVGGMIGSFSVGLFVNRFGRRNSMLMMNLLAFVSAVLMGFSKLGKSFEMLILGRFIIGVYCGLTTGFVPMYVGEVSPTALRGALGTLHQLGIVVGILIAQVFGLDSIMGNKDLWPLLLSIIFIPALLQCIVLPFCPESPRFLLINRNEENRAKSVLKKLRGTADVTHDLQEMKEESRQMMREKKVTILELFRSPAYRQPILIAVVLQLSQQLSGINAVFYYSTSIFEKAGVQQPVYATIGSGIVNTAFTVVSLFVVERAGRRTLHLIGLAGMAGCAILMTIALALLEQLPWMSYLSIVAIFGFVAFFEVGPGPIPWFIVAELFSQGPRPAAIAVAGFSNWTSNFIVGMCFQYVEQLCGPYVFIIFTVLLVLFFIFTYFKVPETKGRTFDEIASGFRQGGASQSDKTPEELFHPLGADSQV

As a reminder, the inhibition is the relative decrease from the control value, in per cent. Turning to `C=CCN(c1nc(NC)nc(NCc2c(OC)cccc2OC)n1)C1CCCC1`, the inhibition in assay [1] was 5.12%; in assay [2], 3.87%; in assay [3] it was 1.88%.
For `c1ccc(CNCc2cccc(-c3cccc(-c4nc5ccccc5[nH]4)c3)c2)cc1`, in that order: 4.44%, 5.52% and 3.48%.
With `CCCCCCCCn1c2c(c(=N)c3c1CCC3)CCCC2`, the results for the inhibition in assay [1], in assay [2] and in assay [3] were 94.4%, 95.9% and 92.6%, respectively.
For `Clc1ccc(CNc2nc(NCCc3c[nH]cn3)nc(NC3CCCCC3)n2)cc1`, in that order: 0.15%, -1.21% and -0.72%.
In the case of `CC(=O)Nc1ccc(C(=O)Nc2cccc(-c3ccc(-c4nc5cccc(C)c5[nH]4)cc3)c2)cn1`, the inhibition was determined as 4.86% in assay [1], 4.51% in assay [2] and 4.91% in assay [3].
On the same counts, the results for `CCCC(C)Nc1nc(C)cc(N[C@@H](CC(C)C)C(=O)NCCc2ccccc2)n1` (stereo partly drawn) are 7.28%, 6.41% and 8.06%.
For the molecule `O=C(Cc1cccnc1)Nc1cccc(-c2cccc(-c3nc4cc(C(F)(F)F)ccc4[nH]3)c2)c1`, the inhibition in assay [1] was 2.67%; in assay [2], 1.57%; in assay [3] it was 1.35%.
On the same counts, the results for `COc1cccc(CN2CCCC(OC(c3ccc(F)cc3)c3ccc(F)cc3)C2)c1O` (stereo not drawn) are 0.04%, 0.76% and -1.69%.
On the same counts, the results for `COc1ccc2ccccc2c1C=NN=c1cc(C)[nH]c2cc(C(F)(F)F)ccc12` are 10.2%, 8.24% and 6.68%.
For `OC(CNCc1cccc(Oc2ccc(Cl)cc2)c1)c1cc(C(F)(F)F)cc(C(F)(F)F)c1` (stereo not drawn), in that order: 0.85%, -0.5% and -2.95%.
Take `O=C(Nc1ccc(Cl)cc1)Nc1ccc(-c2cccc(-c3nc4ccccc4[nH]3)c2)cc1`: the results for the inhibition in assay [1], in assay [2] and in assay [3] were 1.48%, 2.71% and -1.97%, respectively.
On the same counts, the results for `Cc1cc(NCC2CCN(CC3CCCCC3)C2)nc(Nc2ccc(Cl)cc2)n1` (stereo not drawn) are 7.03%, 5.29% and 2.45%.
Regarding `O=c1cc(NCCC2CC=CCN2Cc2ccc(Cl)c(Cl)c2)[nH]c2ccccc12` (stereo not drawn), the figures for the inhibition in assay [1], in assay [2] and in assay [3] were 1%, 0.33% and -0.25%, respectively.
As for `COC(=O)Nc1cc(C(F)(F)F)ccc1N1CCC(CNS(=O)(=O)c2ccc(OC)cc2)CC1`, the inhibition worked out at 7.63% in assay [1], 4.92% in assay [2] and 6.14% in assay [3].
For `COc1ccc(C2N=C(N)N=C(N)N2c2ccc(Cl)cc2)cc1OC` (stereo not drawn), in that order: 2.61%, 2.52% and 2.93%.
For `O=C(NC1CCCCC1)C(c1cccs1)N(CCc1ccccc1)C(=O)c1ccco1` (stereo not drawn), in that order: 1.57%, 1.89% and 0.46%.
For `CC(C)CCOc1ccc(NC(=O)c2cccs2)cc1`, in that order: 4.93%, 5.81% and 5.27%.
On to `Cc1cc(=O)[nH]c(-n2nc(C)cc2NC(=O)CC(c2ccccc2)c2ccccc2)n1`, for which the inhibition is 14.8% in assay [1], 23.1% in assay [2] and -1.63% in assay [3].
For `COc1ccc(CN2CCC(NCc3cccc(-n4ccnc4)c3)CC2)cc1`, the inhibition in assay [1] stood at 3.99%; in assay [2] it was 3.17%; in assay [3] it was 2.72%.
As to `Cc1cc(N)c2cc(NC(=O)c3cc4ccccc4s3)ccc2n1`, the inhibition is -0.05% in assay [1], -1.3% in assay [2] and -0.52% in assay [3].
For `OC(c1cc(C(F)(F)F)nc2c(F)cccc12)C1CCCCN1` (stereo not drawn), in that order: 0.27%, 1.52% and 1.48%.
`COc1ccc2nccc([C@@H](O)CN3CCC(NCc4cc5ccccc5nn4)CC3)c2c1`: the inhibition is 6.88% in assay [1], 7.17% in assay [2] and 7.16% in assay [3].
For `COC(=O)C(NC(=O)NC1CCN(c2ccnc(Nc3ccc(F)cc3)n2)C1)c1ccccc1` (stereo not drawn), in that order: -3.11%, -1.97% and -2.66%.
For `O=C([C@H]1CCCCN1c1ccc([N+](=O)[O-])c2ccccc12)N1CCN(c2ncccn2)CC1`, in that order: 2.02%, 3.05% and 2.64%.
On the same counts, the results for `Cc1cccc2nc(-c3ccc(-c4cccc(CN5CCN(c6ccncc6)CC5)c4)s3)[nH]c12` are 4.03%, 2.05% and 0.33%.
`Cc1cc(N[C@@H](Cc2ccccc2)C(=O)NCCCOC(C)C)nc(NCCc2ccc(F)cc2)n1`: the inhibition in assay [1] turned out to be 5.75%; in assay [2], 2.58%; in assay [3] it was 0.38%.
On the same counts, the results for `CC(C)[C@H](NCC(=O)c1ccccc1)C(=O)O` are -0.14%, 0.65% and -0.17%.
Turning to `CN1CCCC(COc2cc3c(cc2Br)CCN3C(=O)Nc2ccc(-c3ccncc3)c(Cl)c2)C1` (stereo not drawn), the inhibition stood at 9.37% in assay [1], 5.78% in assay [2] and 3.35% in assay [3].
On the same counts, the results for `N#Cc1ccc(NC(=O)NC2CCN(CCCCCNC(=O)/C=C/c3ccc(Cl)c(Cl)c3)CC2)cc1` are 3.11%, 3.17% and 6.31%.
For `CCCCCCN1CCC(NCc2cccc(C#N)c2)CC1`, in that order: 0.29%, 0.77% and 2.03%.
Take `OCCNc1nc(Nc2ccc(Cl)cc2)nc2ccccc12`: the inhibition in assay [1] was 6.17%; in assay [2], 4.56%; in assay [3] it was 1.54%.
As to `Oc1cc(NC[C@@H]2CCC[C@@H]2NCc2ccc(Cl)c(Cl)c2)nc2ccccc12`, the inhibition came out at 9.21% in assay [1], 8.79% in assay [2] and 7.45% in assay [3].
In the case of `COc1cc(NC(=O)c2cc3c(C)nn(-c4cccc(C(F)(F)F)c4)c3s2)cc(OC)c1OC`, the inhibition in assay [1] stood at 0.22%; in assay [2], 1.29%; in assay [3], 2.46%.
For `Cc1cnc2ccc(NS(=O)(=O)c3sc4ccc(Cl)cc4c3C)cc2c1N1CCNCC1`, in that order: 3.23%, 4.04% and -0.02%.
For `O=S(=O)(c1cc(Cl)c(Cl)cc1Cl)N1CCCCC(c2ccc(C(F)(F)F)cc2)=N1`, in that order: -0.66%, 0.43% and 0.91%.
On the same counts, the results for `COc1ccc(CC(=O)NC(CCN2CCC3(CC2)CN(S(C)(=O)=O)c2ccccc23)c2ccc(Cl)c(Cl)c2)cc1OC` (stereo not drawn) are 3.24%, 3.56% and 2.27%.
Turning to `COc1ccc(OCC(=O)Nc2nc(-c3ccc(OC)cc3)c(C)s2)cc1`, the values for the inhibition in assay [1], in assay [2] and in assay [3] were 1.08%, 0.94% and -1.09%, respectively.
On the same counts, the results for `CCOc1cc(C(=O)Nc2cccnc2)cc(Br)c1OCCC(C)C` are 1.25%, -2.07% and -0.8%.
`CCCOc1ccc(C(F)(F)F)cc1NC(=O)c1nc2nc(C)cc(C)n2n1`: the inhibition came out at 6.01% in assay [1], 5.05% in assay [2] and 1.31% in assay [3].
For `CCCCCN1CCCC(NS(=O)(=O)c2ccc(C(=O)Nc3cccc(C(F)(F)F)c3)cc2)C1` (stereo not drawn), in that order: 1.16%, 2.32% and 0.39%.
On the same counts, the results for `COc1ccc(-c2cccc(NC(=O)c3ccc(C#N)cc3)c2)cc1CN(C)CCN(C)C` are 2.8%, 2.9% and 0.41%.
`COc1ccc2nccc(N/N=C/c3ccccc3[N+](=O)[O-])c2c1`: the inhibition was determined as 2.92% in assay [1], 4.3% in assay [2] and 0.03% in assay [3].
On the same counts, the results for `O=C(NC(c1ccccc1)c1ccccc1)C(c1cc2ccccc2o1)N1CCN(C(c2ccccc2)c2ccccc2)CC1` (stereo not drawn) are 4.42%, 2.92% and 0.24%.
On the same counts, the results for `c1cc(CN2CCN(CCN3CCOCC3)CC2)cc(-c2ccc(-c3nc4ccccc4[nH]3)cc2)c1` are 10.9%, 6.81% and 9.58%.
Take `COc1cc(NCCCCCNc2cc(Cl)nc3ccccc23)nc2ccccc12`: the inhibition was determined as 1.24% in assay [1], 2.23% in assay [2] and 2.29% in assay [3].
For `CCCNc1ccc2nccc(CCN3CCC(NCc4ccc5c(c4)NC(=O)CS5)CC3)c2n1`, in that order: 0.84%, 3.1% and 2.43%.
For `O=C(c1ccc(Cl)c(Cl)c1)N1CCc2c([nH]c3ccccc23)C1CN1CCCC1` (stereo not drawn), in that order: 4.26%, 5.06% and 3.77%.
With `Cc1c(-c2ccccc2)ccc2[nH]cc(CC#N)c12`, the inhibition in assay [1] was found to be 1.56%; in assay [2] it was 3.54%; in assay [3], 0.3%.
On the same counts, the results for `O=C(NC1CCN(CCN2CCc3ccccc3CC2)CC1)c1ccc(-c2ccc(C(F)(F)F)cc2)cc1` are 5.74%, 9.69% and 4.56%.
For the molecule `CN(C)c1ccc(-c2cscc2C(=O)NC2CCCN(Cc3cccnc3)C2)cc1` (stereo not drawn), the figures for the inhibition in assay [1], in assay [2] and in assay [3] were -0.4%, -0.27% and -0.28%, respectively.
In the case of `CCCCCC(C)N/C(=N/c1ccccc1Br)Nc1ccc(C#N)cc1O` (stereo not drawn), the inhibition worked out at 2.35% in assay [1], 1.33% in assay [2] and 0.92% in assay [3].

Values taken from ChEMBL document CHEMBL3433997, “St. Jude Leishmania screening dataset” (2016).
